# High-throughput results: PubChem, National Center for Advancing Translational Sciences (NCATS)
# Only some compounds are listed: those with a hit (about 8.9% of all), similar ones and a draw of the others.
# KB-3-1 tox – KB-3-1 parental cell cytotoxicity | KB-3-1 viability, CellTiter-Glo ATP luminescence, 72 h | Potency, µM (top dose mostly 46.1 µM), actives largely listed as cytotoxic | actives 1.4% (n = 400,000) | AID 1347075; also: potency is read from the fitted curve at half-maximal effect; % is scaled to controls: 0 for no effect and ±100 for the full control effect; nearly all actives have a fitted effect of over 60% in size
#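 Cytotoxicity measured as CellTiter-Glo luminescence after 72 h at 37 C. Compound titrations were pinned onto drug-naive KB-3-1 parental adenocarcinoma cells grown in DMEM with 10% FBS, and normalized data fitted to concentration-response curves.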
# KB-V1 MDR tox – kills drug-selected multidrug resistant KB-V1 cells | KB-V1 MDR cells viability, CellTiter-Glo, 72 h | Potency, µM (top dose mostly 46.1 µM), actives largely listed as cytotoxic | actives 3.4% (n = 400,000) | AID 1347076; also: potency is read from the fitted curve at half-maximal effect; % is scaled to controls: 0 for no effect and ±100 for the full control effect; nearly all actives have a fitted effect of over 60% in size
#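 Cells of the MDR subline KB-V1 are plated, dosed with compound at multiple concentrations, and incubated 72 h at 37 degrees C; CellTiter-Glo is then added and luminescence read after 10 min.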
# SW480 rereplic – DNA re-replication induction in SW480 cells; SW480 DNA re-replication, Hoechst DNA content imaging, 48 h; Potency, µM (doses to about 46.1 µM), without a hit: at the top dose re-replication activation, usual class: activators; actives 1.8% (n = 340,000); also: potency is read from the fitted curve at half-maximal effect; % of control where 0% means no effect; nearly all actives have a fitted effect of over 55% in size
#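 DNA re-replication was detected as more nuclei of elevated Hoechst intensity after 48 hr exposure to compound (23 nL pinned per well of 250 cells).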
# MCF10A rereplic – inducers of DNA re-replication in MCF 10A breast cells. Potency, µM (series often up to 46.1 µM), inactives show top-dose activity, positive = re-replication, usual class: activators. AID 624296. actives 2.9% (n = 350,000). MCF 10A DNA re-replication, Hoechst nuclear intensity, 48 h; also: potency is read from the fitted curve at half-maximal effect; % of control where 0% means no effect; nearly all actives have a fitted effect of over 50% in size
# DRD3 antagonist – antagonists of human D3 dopamine receptor | AID 652054 | D3R cells, DiscoveRx beta-arrestin luminescence, antagonist mode; active compounds read low | max response, negative = inhibition, % | actives 2.5% (n = 360,000); in the data active = max response below about -50%; inconclusive = no clear call, values can overlap the other calls; also: % is scaled to controls: 0 for no effect and ±100 for the full control effect
# Target sequence (P35462 whole entry, looked up): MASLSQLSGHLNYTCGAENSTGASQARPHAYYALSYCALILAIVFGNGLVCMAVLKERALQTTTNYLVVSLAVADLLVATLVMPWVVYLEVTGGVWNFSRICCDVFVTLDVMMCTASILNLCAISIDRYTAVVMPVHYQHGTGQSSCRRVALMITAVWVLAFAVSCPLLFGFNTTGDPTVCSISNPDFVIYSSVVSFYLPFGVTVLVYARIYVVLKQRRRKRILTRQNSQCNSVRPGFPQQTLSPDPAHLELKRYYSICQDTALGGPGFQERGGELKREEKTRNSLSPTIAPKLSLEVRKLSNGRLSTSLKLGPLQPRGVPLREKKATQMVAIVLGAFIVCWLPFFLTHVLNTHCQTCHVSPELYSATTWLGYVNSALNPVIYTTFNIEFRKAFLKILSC
#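 Cells expressing the human receptor were seeded at 1500 cells/well, incubated overnight at 37 degrees C in 5% CO2, then exposed to library compounds with dopamine controls for 90 minutes at 37 degrees C before luminescent detection.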
# DRD3 agonist – agonists of human D3 dopamine receptor; AID 652048; max activation, %; actives 0.58% (n = 410,000); D3R DiscoveRx beta-arrestin cells, luminescence, 90 min; in the data active = max activation above about 30%; also: 0% is about no effect
#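 Agonist mode: compounds and dopamine controls were applied to plated cells for 90 min at 37 degrees C after an overnight attachment at 1500 cells/well. Luminescent read-out followed 30 - 60 minutes at room temperature with DiscoveRx detection reagent.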
# Active calls of the source: *; i = inactive; ? = inconclusive; / = no result shown; ! = a repeat was not active; [ ] = dose if it differs, or a comment. Unless noted, calls follow the shape of the dose curve; as a rule, active = well fitted curve in the direction sought with a large enough effect; inconclusive = small, poorly fitted or top-dose-only effect, or another doubt; inactive = no such curve, though single readings can be large; an effect the other way counts as inactive or inconclusive.
SMILES,KB-3-1 tox,KB-V1 MDR tox,SW480 rereplic,MCF10A rereplic,DRD3 antagonist,DRD3 agonist
CCOC(=O)c1cc2c(=O)n3ccccc3nc2n(CCCOC)c1=NC(=O)C(C)(C)C,?,i,18µM*,?,22,-1
COc1ccc(CN(C)c2ccc(-c3nc(-c4ccc(OC)c(OC)c4)no3)cc2[N+](=O)[O-])cc1,i,i,/,/,/,6
CC(=O)/C(=N\Nc1cccc(Cl)c1)Sc1nnc(-c2ccccc2)n1-c1ccccc1,i,i,1%,?,-54*,-20
S=C(NCCc1ccccc1)NC1CCC(NC(=S)NCCc2ccccc2)CC1 (centres undefined),i,i,-7%,1%,-6,4
O=C(NC(c1cccnc1)c1ccc2c(c1)OCO2)C1CCN(CCOc2ccc(Cl)cc2Cl)CC1 (centres undefined),i,i,/,/,-69*,-14
COc1ccc(C(=O)Cn2c(C(C)=O)nc3ccccc32)cc1,?,3.3µM*,3%,13%,11,-1
CCC(C)c1ccc(O)c(NC(=S)NC(=O)c2cccnc2)c1 (centres undefined),i,i,?,?,-63*,-41
Cc1cc(C(=O)N/N=C/c2ccc([N+](=O)[O-])cc2)c2ccccc2n1,5.8µM*,i,13µM*,?,-4,-1
CN(Cc1ccccc1)S(=O)(=O)c1cccc2cccnc12,i,21µM*,-22%,0%,9,5
CCOC(=O)c1cc(C)[nH]c(=O)c1C#N,i,i,0%,-1%,19,1
Cc1ccc(C)c(N2CCN(C(=O)CCCCCn3c(=O)[nH]c4ccccc4c3=O)CC2)c1,i,i,/,/,/,-6
CCCCS(=O)(=O)N[C@@H](Cc1ccc(OCCCCC2CCNCC2)cc1)C(=O)O,/,/,/,/,/,0
Cc1ccc(S(=O)(=O)c2c(N)n(-c3ccccc3)c3nc4ccccc4nc23)cc1,i,?,-3%,?,-29,-8
O=C(NCCC1=CCCCC1)C1CCN(S(=O)(=O)c2ccc(Br)s2)CC1,i,16µM*,1%,?,4,9
N#Cc1nc(Nc2cc(F)cc(F)c2)c2ncn(CC(F)F)c2n1,i,i,-5%,?,/,/
CC1CCC(NC(=O)C2(C)Cc3ccccc3C(=O)N2Cc2ccc(Cl)cc2)CC1 (centres undefined),/,/,/,/,/,-7
COc1cc(OC)cc(C(=O)Nc2ccc3c(c2)CCCN3C(=O)c2cccs2)c1,?,?,-11%,?,14,-2
Cc1nn(-c2ccccc2)cc1/C=N/NC(N)=S,?,16µM*,-3%[9.22 µM],?,6,10
COc1ccc(C)cc1NC(=O)c1cn(C)c(=O)c2cc(OC)c(OC)cc12,i,i,/,/,/,-6
CN(C(=O)CN1C(=O)NC(C)(c2cccc(Br)c2)C1=O)C1CCCCC1 (centres undefined),i,23µM*,4%,10%,7,2
CN(CC(=O)Nc1c(Cl)cccc1Cl)C(=O)Cc1ccsc1,i,i,0%,-1%,?,-10
c1cnc(-c2nnc3n2CCCCC3)cn1,i,i,?,1.5µM*,-9,-3
COc1cc2cc(-c3ccc(O)cc3O)nc(C)c2cc1OC,?,6.5µM*,12%,?,116,4
CC1CCC(C(=O)NC(C(=O)N2CCc3ccccc3C2)C(C)C)CC1 (centres undefined),i,i,-1%,9%,8,-1
c1ccc2cnccc2c1,i,i,/,/,/,/
SMILES,KB-3-1 tox,KB-V1 MDR tox,SW480 rereplic,MCF10A rereplic,DRD3 antagonist,DRD3 agonist
O=C(CC1NCCNC1=O)Nc1ccc(F)c(Cl)c1 (centres undefined),i,i,/,/,/,-6
CC(NC(=O)c1noc2c1CCCC2)c1ccccc1 (centres undefined),i,16µM*,17%,-4%,0,-8
Cc1ccc(NC(=S)N/N=C/c2c(Cl)cccc2Cl)c(C)c1,0.58µM*,1.2µM*,1.3µM*,1.5µM*,-60*,-6
Cc1ccccc1CNC(=O)CCC(=O)N1CC2CCCN2c2ccccc21 (centres undefined),i,i,/,/,/,4
CN(C)CCNCCCNc1c2ccccc2nc2cccc([N+](=O)[O-])c12,0.016µM*,i,?,?,1,-16
COc1ccc2c(C=Nc3c(C)n(C)n(-c4ccccc4)c3=O)c(O)n(Cc3ccco3)c(=O)c2c1,i,i,-1%,18µM*!,-6,-6
Cc1oc(-c2cccs2)nc1CN1CCC(CO)(CCOc2ccccc2)CC1,i,?,?,?,-89*,-12
CCOC(=O)N1CCN(c2cc3nccnc3cc2F)CC1,i,21µM*,12%,0%,35,-10
Cc1cccc(NC(=O)CN2C(=O)CCc3ccccc32)c1C,i,i,/,/,/,-18
Cc1ccc(C)c(NC(=O)CSc2ccc(S(=O)(=O)N3CCCC3)cn2)c1,i,i,3%,7%,16,5
CCCCN(CCCC)c1ccc(/C=C/c2ccnc3ccccc23)cc1,i,?,/,/,/,/
COc1ccc(N=Nc2nc(-c3ccccc3)c(-c3ccccc3)[nH]2)cc1,?,?,-16%,-5%,?,-33
Cn1c(C(=O)NCCN2CCN(c3ccccc3F)CC2)cc2c(=O)n(C)c3ccccc3c21,i,i,2%,0%,-22,-7
O=C(CCOc1ccccc1)Nc1ccnn1C1CCN(CCc2ccccc2)CC1,i,i,1%,5%,-52*,-18
Cc1ccc(-c2cc3nccc(-c4cc([N+](=O)[O-])ccc4O)n3n2)cc1,23µM*,?,/,/,/,1
CC(=O)C1(O)C(C)CC2C3CC=C4CC(O)CCC4(C)C3CCC21C (centres undefined),i,i,-6%,-1%,3,17
COCc1c(Br)c(C)nc(OCC(=O)N/N=C/c2ccc(C)o2)c1C#N,i,?,8%,0.73µM*,13,18
Cc1cc(C)c(NC(=O)c2ccc(S(=O)(=O)N(C)C)cc2)c(C)n1,i,i,?,18µM*,-22,-7
CCOc1ccccc1NC(=O)CN1C(=O)CC(c2ccc(OC)c(OC)c2)Sc2ccccc21 (centres undefined),?,18µM*,/,/,/,4
CC(C)C(=O)N1CCN(c2ccc(NC(=O)c3ccc4c(c3)OCCO4)cc2Cl)CC1,?,2.9µM*,6%,18µM*,109,25
